Screening data: PubChem, several laboratories
Sampled rows, rich in hits. Any-hit rate of the full collection: about 27%.
Cav3 T inh: blocks human Cav3.2 T-type calcium channel; O95180; 100,000 tested, 4% active; Cav3.2-expressing cells, Fluo-4 calcium fluorescence FDSS; active compounds read low; B-score at 10 µM;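 active = single-dose well whose peak fluorescence ratio is a statistical outlier from its plate by either plate-standardised score or position-corrected B-score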
CYP2C9 inhib: blocks human cytochrome P450 2C9 | CYP2C9 Supersomes, luciferin-H conversion, luminescence | inhibition, % at 5 µM | AID 777 | 96,000 tested, 20% active | P11712;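 active = blocking of liver enzyme CYP2C9 beyond about 50% at 5 µM, limit read from the data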
Target sequence (P11712 whole entry, looked up): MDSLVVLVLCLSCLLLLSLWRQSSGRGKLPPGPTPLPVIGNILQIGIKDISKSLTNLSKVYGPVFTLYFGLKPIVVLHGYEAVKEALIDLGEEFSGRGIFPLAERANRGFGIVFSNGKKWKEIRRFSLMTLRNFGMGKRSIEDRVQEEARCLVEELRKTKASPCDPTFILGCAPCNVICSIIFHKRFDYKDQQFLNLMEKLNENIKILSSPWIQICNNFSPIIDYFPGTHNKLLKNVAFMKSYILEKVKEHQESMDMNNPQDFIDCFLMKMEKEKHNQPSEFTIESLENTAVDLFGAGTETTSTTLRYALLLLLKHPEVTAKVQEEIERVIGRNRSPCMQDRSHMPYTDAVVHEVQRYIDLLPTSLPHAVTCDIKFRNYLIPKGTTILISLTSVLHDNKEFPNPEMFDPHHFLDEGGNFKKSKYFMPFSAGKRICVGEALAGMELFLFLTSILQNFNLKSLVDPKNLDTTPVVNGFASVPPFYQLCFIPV
CYP2C19 inhib: blocks human cytochrome P450 2C19; AID 778; P33261; inhibition, % at 5 µM; CYP2C19 Supersomes, luciferin-H EGE luminescence, 30 min; 96,000 tested, 21% active;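 active = CYP2C19 inhibition above a set limit at 5 µM in the primary screen, cut at about 50% in these data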;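 also: plate controls were negative control wells for no effect and 2.5 mM tranylcypromine positive control for full effect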
CYP2C19 activ: cytochrome P450 2C19 (human) activation. 96,000 tested, under 10 active. P33261. activation factor at 5 µM. recombinant CYP2C19, luciferin-H EGE luminescence; active compounds read high; 0 = fully inhibited enzyme, 1 = untreated enzyme. AID 1025;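 active = activation factor of at least 2 at 5 µM in the primary screen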;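 also: 0 = wells with 2.5 mM tranylcypromine and 1 = vehicle-only wells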
CYP2C9 act: CYP2C9 (human) activation; P11712; recombinant CYP2C9, luciferin-H conversion, luminescence; active compounds read high; factor 1 = untreated enzyme, 0 = blocked; activation factor at 5 µM; 96,000 tested, 1.4% active;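 active = activation factor of 2 or more for CYP2C9 at a 5 µM dose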;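 also: 0 = sulfaphenazole-blocked wells and 1 = vehicle-only wells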
* marks the source's active call; other numbers are inactive results; . = not tested or not shown.

SMILES	Cav3 T inh	CYP2C9 inhib	CYP2C19 inhib	CYP2C19 activ	CYP2C9 act
CCn1c(-c2cc(-c3cc(OC)ccc3OC)nc3ccccc23)n[nH]c1=S	-0.0339	96.9*	88.4*	0.1	0
Cc1cccc(OCc2nnc(NC(=O)Cc3cccs3)s2)c1	0.251	.	.	.	.
N#Cc1c(-c2ccc(Cl)cc2)ccn2nc(C3CCCCC3)nc12	-0.669	85.1*	26.4	0.7	0.1
CC(=O)N1CCc2cc(C(=O)CN3CCN(c4cccc(Cl)c4)CC3)ccc21	0.33	84.5*	32.3	0.7	0.2
CCCCC(c1nnnn1CCOC)N1CCN(C(=O)c2ccco2)CC1 (stereo unspecified)	-0.0789	55.1*	79.5*	0.2	0.4
Cc1ccccc1CN1C(=O)C(O)(CC(=O)c2ccncc2)c2ccccc21 (stereo unspecified)	0.0116	40.6	90.5*	0.1	0.6
O=C(Nc1nnc(-c2cccs2)o1)c1ccco1	-0.24	33.7	-4.1	1	0.7
CCOc1ccc(OCC)c(NC(=O)C2CCN(S(=O)(=O)c3cccnc3)CC2)c1	0.759	32.3	54.6*	0.5	0.7
COc1ccc2c(c1)C(=O)N(c1ccccc1)C(=O)C2	-2.27	6.9	19.3	0.8	0.9
O=C(CSc1nnc(CNc2ccc(Cl)cc2)n1Cc1ccccc1)NCc1ccco1	-3.68	30.8	-3.6	1	0.7
COC(=O)c1ccc(C2=NOC(C)(c3sc(-c4ccc(Cl)cc4)nc3C)C2)cc1 (stereo unspecified)	-1.22	.	.	.	.
Cc1sc2ncnc(Nc3ccccc3)c2c1C	-1.1	-1.0	50.5*	0.5	1
Cc1cc(C(=O)Nc2ccccc2C(F)(F)F)no1	2.13	1.5	-6.0	1.1	1
Clc1ccc(CSc2nnnn2-c2ccc3c(c2)OCO3)c(Cl)c1	-3.45*	87.9*	88.8*	0.1	0.1
CCS(=O)(=O)N1CCCC(C(=O)NCCc2ccccc2)C1 (stereo unspecified)	0.117	26.6	15.9	0.8	0.7
O=C(CCCC(=O)N(CC(=O)NC1CCCC1)Cc1ccc(F)cc1)Nc1ccccn1	-0.187	52.2*	44.3	0.6	0.5
O=C(CCNS(=O)(=O)c1cccs1)NCc1ccccc1	0.225	22.6	83.3*	0.2	0.8
O=C(OCC(=O)c1c[nH]c2ccccc12)c1ccc(Br)o1	0.18	22.1	65.8*	0.3	0.8
COc1ccccc1N1CCN(/N=C\c2ccc(C)o2)CC1	0.107	-32.9	5.6	0.9	1.3
Cc1cc(C)n2nc(SCc3cc(=O)oc4ccc5ccccc5c34)nc2n1	.	5.6	-6.4	1.1	0.9
c1ccc(CSc2nnnn2-c2ccc3c(c2)OCCO3)nc1	1.53	41.0	89.7*	0.1	0.6
CC(C)C(C(=O)NCc1ccco1)N(C(=O)CNS(=O)(=O)c1ccc(Cl)cc1)C1CCCC1 (stereo unspecified)	-7.27*	17.8	14.2	0.9	0.8
CCc1cc2ccccc2nc1SCC(=O)N1CCN(C(=O)c2ccco2)CC1	.	80.3*	83.0*	0.2	0.2
CCOc1ccccc1-n1nnnc1SCC(=O)NC(=O)NCc1ccco1	-3.41	27.0	78.8*	0.2	0.7
Cc1cc(C)n2cc(CSc3nnnn3-c3ccccc3C)nc2n1	0.755	-174.2	35.1	0.6	2.7*
SMILES	Cav3 T inh	CYP2C9 inhib	CYP2C19 inhib	CYP2C19 activ	CYP2C9 act
CCOC(=O)Cc1csc(SCc2nc3sc4c(c3c(=O)[nH]2)CCC4)n1	-1.55	36.2	17.7	0.8	0.6
CCCCCCN(C(=O)CCCCCN1C(=O)NC(c2ccc(C3CCCCC3)cc2)C(C(=O)OCc2ccccc2)=C1C)C(C(=O)NCCCC)c1ccc(OCC(=O)OC)c(C(=O)OC)c1 (stereo unspecified)	-0.489	.	.	.	.
O=C1CC(SCc2nc3ccccc3[nH]2)C(=O)N1c1ccc(F)c(Cl)c1 (stereo unspecified)	-1.79	31.6	52.4*	0.5	0.7
COc1ccc(COn2c(=O)c(C)[n+]([O-])c3ccccc32)cc1OC	0.848	74.5*	51.8*	0.5	0.3
COc1ccc2nc(/N=C\N(C)C)sc2c1	-0.719	-9.8	9.6	0.9	1.1
O=C1NC2(CCOc3ccccc32)C(=O)N1CC(=O)N(Cc1ccccc1)C1CCS(=O)(=O)C1 (stereo unspecified)	-0.278	22.1	16.5	0.8	0.8
CC(C)CC(=O)Nc1ccc(Nc2ccccc2)cc1	-0.604	.	.	.	.
COC(=O)C1N[C@@H]([C@@H](NC(=O)COc2ccccc2)C(=O)Nc2ccc(OC)cc2)SC1(C)C (stereo partly specified)	-0.863	.	.	.	.
CCOC(=O)c1ccc(NC(=O)c2nn(CC)cc2Br)cc1	-0.804	-45.1	30.9	0.7	1.5
